Test results taken from the supplement of paper PMC10849652.
Targets with a hit are over-represented here; the source holds about 8,800 in all. About 0.5% of all pairs of compound and target were hits.

Compound: CC1=C2C(=CC=C1)N=C(N(C2=O)C3=CC=CC=C3C)CN4C=NC5=C(N=CN=C54)N
Assay: log2 fold change, soluble protein after heating vs DMSO (PISA); higher = thermal stabilisation; K562 lysate, 10 uM; active = over 0.2 and 3.5 SD of the protein, either way, in both replicates (recomputed)
Method in brief: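 Values give the log-two fold change in thermal stability against solvent controls, from duplicates. Crude K562 extract at 1 mg/mL protein, made by dounce homogenisation in PBS pH 7.4 with 1 mM MgCl2, was treated with 10 μM compound for 30 min. After 3 min heating across 48°C-58°C, aliquots were pooled, adjusted to 0.5% NP-40 at 4°C and centrifuged at 21,000xg for 90 min. The supernatant was measured by TMTpro 16plex LC-MS/MS with channel sums equalised.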

Sequence of UniProt P10398 (P10398 whole entry, looked up): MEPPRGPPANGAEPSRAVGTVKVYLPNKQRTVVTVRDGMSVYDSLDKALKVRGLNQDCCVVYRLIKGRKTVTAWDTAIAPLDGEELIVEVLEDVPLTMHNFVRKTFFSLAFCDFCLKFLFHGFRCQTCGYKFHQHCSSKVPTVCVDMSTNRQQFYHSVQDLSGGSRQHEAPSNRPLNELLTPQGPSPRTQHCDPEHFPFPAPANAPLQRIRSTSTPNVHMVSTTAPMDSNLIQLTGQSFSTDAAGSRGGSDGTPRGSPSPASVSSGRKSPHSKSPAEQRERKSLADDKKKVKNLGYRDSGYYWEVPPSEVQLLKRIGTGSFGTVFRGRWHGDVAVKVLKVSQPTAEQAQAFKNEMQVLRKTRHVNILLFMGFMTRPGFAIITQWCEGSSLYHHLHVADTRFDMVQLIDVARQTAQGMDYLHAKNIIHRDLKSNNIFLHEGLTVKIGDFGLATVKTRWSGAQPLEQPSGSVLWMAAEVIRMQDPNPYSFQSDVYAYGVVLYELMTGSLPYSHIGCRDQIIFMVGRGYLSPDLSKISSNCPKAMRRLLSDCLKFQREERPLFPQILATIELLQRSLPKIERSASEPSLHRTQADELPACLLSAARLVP
Sequence of UniProt P27144 (P27144 whole entry, looked up): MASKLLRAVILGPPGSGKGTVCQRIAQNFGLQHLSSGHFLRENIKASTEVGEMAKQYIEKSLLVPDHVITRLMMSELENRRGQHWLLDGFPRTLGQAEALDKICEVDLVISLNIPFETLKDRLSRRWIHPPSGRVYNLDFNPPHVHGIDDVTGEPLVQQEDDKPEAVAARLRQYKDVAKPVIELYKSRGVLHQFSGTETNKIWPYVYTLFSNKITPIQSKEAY
Sequence of UniProt O43823 (O43823 whole entry, looked up): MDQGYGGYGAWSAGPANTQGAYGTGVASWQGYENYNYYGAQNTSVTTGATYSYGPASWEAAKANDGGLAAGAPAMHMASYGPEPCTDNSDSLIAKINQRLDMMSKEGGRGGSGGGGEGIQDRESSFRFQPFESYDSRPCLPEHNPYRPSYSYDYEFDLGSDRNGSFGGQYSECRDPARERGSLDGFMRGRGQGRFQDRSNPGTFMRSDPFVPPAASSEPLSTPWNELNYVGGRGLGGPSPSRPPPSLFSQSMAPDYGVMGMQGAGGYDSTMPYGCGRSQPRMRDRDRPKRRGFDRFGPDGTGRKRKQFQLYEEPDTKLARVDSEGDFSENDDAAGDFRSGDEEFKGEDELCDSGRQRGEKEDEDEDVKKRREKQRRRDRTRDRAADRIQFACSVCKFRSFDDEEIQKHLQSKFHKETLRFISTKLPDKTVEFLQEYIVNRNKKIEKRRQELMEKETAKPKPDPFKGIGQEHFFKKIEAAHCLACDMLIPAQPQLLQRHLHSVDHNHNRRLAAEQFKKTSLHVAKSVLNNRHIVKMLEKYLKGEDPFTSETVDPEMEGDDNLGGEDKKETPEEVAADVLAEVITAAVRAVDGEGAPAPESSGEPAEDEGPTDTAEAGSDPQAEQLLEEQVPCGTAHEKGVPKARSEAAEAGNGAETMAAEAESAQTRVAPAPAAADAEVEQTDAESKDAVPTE
Sequence of UniProt P31749 (P31749 whole entry, looked up): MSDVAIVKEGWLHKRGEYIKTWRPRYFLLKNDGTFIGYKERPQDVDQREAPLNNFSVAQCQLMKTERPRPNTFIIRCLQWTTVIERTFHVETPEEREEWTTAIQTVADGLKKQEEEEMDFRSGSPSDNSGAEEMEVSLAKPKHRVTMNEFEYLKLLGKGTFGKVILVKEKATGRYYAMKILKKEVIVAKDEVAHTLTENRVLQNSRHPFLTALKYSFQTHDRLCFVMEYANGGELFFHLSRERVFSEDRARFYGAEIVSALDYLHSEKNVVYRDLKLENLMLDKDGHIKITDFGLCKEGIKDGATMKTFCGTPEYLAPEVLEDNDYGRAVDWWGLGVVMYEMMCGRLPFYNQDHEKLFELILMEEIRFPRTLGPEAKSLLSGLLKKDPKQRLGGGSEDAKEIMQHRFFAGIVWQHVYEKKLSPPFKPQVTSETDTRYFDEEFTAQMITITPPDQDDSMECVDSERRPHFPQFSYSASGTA
Sequence of UniProt Q9UPW5 (Q9UPW5 whole entry, looked up): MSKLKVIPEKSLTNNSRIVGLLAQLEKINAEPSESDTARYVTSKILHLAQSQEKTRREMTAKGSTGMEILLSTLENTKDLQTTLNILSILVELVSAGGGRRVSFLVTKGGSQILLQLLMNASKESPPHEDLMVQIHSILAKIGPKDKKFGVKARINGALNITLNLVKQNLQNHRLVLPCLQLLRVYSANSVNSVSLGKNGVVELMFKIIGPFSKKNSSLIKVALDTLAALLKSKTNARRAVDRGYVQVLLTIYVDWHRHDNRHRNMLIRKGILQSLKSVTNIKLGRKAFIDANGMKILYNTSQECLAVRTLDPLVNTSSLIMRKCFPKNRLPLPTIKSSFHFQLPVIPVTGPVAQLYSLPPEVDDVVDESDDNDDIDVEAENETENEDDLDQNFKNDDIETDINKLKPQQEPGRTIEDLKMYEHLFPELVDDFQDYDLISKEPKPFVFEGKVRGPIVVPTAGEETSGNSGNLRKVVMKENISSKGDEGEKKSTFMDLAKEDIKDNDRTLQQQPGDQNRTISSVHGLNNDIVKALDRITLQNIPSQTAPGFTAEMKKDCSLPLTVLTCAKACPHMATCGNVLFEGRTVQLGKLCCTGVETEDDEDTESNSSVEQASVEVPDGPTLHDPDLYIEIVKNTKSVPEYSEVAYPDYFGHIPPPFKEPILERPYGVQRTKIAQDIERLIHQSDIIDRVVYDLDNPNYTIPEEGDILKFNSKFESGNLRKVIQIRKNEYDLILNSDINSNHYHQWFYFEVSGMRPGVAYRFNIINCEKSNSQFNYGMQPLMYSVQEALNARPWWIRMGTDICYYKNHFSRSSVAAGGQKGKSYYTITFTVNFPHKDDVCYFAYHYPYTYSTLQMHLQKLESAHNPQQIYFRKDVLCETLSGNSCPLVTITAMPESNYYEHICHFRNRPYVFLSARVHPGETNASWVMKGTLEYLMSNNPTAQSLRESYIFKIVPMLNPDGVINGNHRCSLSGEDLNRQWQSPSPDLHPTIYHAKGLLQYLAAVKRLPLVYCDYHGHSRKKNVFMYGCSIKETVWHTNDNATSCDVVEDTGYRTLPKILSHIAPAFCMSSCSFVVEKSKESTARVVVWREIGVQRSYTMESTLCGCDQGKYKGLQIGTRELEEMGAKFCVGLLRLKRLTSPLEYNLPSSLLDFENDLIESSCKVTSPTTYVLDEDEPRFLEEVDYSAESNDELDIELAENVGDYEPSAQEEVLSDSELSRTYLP
Sequence of UniProt P31751 (P31751 whole entry, looked up): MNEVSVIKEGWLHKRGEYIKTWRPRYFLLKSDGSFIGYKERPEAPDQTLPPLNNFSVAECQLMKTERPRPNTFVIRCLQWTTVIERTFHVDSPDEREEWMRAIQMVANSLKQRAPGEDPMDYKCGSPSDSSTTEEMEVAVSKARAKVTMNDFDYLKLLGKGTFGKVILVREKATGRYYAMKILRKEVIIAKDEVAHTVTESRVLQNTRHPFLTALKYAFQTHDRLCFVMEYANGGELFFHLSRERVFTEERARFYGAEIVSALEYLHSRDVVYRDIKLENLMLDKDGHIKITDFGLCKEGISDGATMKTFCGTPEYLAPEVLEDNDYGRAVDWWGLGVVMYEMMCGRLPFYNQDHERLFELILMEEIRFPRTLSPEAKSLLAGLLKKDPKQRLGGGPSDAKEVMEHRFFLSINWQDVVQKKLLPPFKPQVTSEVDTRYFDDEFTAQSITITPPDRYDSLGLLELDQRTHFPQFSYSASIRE
Sequence of UniProt O75843 (O75843 whole entry, looked up): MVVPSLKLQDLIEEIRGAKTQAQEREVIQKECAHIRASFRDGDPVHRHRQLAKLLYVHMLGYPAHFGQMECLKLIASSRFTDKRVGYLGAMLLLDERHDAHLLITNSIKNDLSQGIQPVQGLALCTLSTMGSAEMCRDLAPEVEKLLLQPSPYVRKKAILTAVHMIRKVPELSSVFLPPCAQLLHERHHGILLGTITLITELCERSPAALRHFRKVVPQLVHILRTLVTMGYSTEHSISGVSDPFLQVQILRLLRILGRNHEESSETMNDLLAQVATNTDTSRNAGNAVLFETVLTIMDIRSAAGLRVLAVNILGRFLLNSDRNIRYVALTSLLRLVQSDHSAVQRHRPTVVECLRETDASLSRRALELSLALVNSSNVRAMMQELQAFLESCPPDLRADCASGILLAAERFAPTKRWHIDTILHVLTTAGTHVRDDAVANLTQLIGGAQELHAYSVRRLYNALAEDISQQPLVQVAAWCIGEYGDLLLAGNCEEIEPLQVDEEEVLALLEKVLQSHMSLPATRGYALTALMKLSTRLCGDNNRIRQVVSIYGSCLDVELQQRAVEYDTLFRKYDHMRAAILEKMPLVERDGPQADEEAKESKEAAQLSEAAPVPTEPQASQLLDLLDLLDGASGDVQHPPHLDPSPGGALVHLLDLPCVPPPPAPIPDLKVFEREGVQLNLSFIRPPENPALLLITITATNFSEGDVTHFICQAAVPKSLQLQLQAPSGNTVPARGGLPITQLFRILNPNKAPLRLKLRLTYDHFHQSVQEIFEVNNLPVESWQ
Sequence of UniProt P51649 (P51649 whole entry, looked up): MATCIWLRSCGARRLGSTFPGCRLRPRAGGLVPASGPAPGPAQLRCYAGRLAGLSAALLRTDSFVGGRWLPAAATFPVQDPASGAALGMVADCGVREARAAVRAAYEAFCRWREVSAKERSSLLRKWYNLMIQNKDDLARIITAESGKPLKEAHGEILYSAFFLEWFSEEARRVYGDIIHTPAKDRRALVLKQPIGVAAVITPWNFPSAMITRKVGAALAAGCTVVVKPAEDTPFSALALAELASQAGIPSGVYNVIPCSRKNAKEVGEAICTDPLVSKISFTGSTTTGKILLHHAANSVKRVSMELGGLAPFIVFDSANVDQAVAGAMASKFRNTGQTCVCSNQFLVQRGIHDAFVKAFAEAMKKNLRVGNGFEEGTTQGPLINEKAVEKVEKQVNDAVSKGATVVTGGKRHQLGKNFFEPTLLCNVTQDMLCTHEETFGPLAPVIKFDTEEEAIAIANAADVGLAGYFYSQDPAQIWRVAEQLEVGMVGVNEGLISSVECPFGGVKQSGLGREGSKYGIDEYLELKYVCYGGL

Target | log2 fold change
ARGLU1 (UniProt Q9NWB6) | 0.036 (inactive)
ANXA13 isoform 2 (UniProt P27216) | -0.048 (inactive)
ARL13B (UniProt Q3SXY8) | 0.012 (inactive)
ABHD13 (UniProt Q7L211) | 0.153 (inactive)
ANKRD40 (UniProt Q6AI12) | 0.536 (inactive)
AIMP1 isoform 2 (UniProt Q12904) | 0.006 (inactive)
ACSL1 (UniProt P33121) | 0.014 (inactive)
AK4 (UniProt P27144) | 0.059 (inactive)
AIFM2 (UniProt Q9BRQ8) | 0.039 (inactive)
AGO4 (UniProt Q9HCK5) | 0.001 (inactive)
ADRM1 (UniProt Q16186) | -0.001 (inactive)
AKT1 (UniProt P31749) | -0.028 (inactive)
ACTG1 (UniProt I3L4N8) | -0.098 (inactive)
ABCF3 (UniProt Q9NUQ8) | 0.031 (inactive)
ABCF2 isoform 2 (UniProt Q9UG63) | 0.04 (inactive)
ACIN1 (UniProt E7EQT4) | 0.037 (inactive)
ABHD17B (UniProt Q5VST6) | -0.028 (inactive)
ABL2 (UniProt P42684) | 0 (inactive)
AKR1B1 (UniProt P15121) | 0.059 (inactive)

Target | log2 fold change
AKAP8 (UniProt O43823) | -0.016 (inactive)
ALDH5A1 isoform 2 (UniProt P51649) | -0.017 (inactive)
APOBEC3C (UniProt Q9NRW3) | 0.013 (inactive)
AP1G2 (UniProt O75843) | 0.016 (inactive)
ARAF (UniProt P10398) | -0.078 (inactive)
ARL15 (UniProt Q9NXU5) | 0.018 (inactive)
AFF4 (UniProt Q9UHB7) | -0.081 (inactive)
ACIN1 isoform 5 (UniProt Q9UKV3) | 0.013 (inactive)
ADD1 isoform 3 (UniProt P35611) | -0.01 (inactive)
ALDH6A1 (UniProt Q02252) | 0 (inactive)
ADAMTS5 (UniProt Q9UNA0) | 0 (inactive)
AKT2 (UniProt P31751) | 0.031 (inactive)
ACYP1 (UniProt P07311) | -0.036 (inactive)
AK2 (UniProt P54819) | 0.01 (inactive)
ADAM17 (UniProt P78536) | 0.093 (inactive)
AMDHD2 isoform 3 (UniProt Q9Y303) | 0.031 (inactive)
ACBD6 (UniProt Q9BR61) | -0.009 (inactive)
ACOX1 isoform 2 (UniProt Q15067) | -0.026 (inactive)
AGTPBP1 (UniProt Q9UPW5) | 0.051 (inactive)
